# The entries come from a sample that favours hits as a whole.
# ALOX12 inh – Primary qHTS assay for inhibitors of human arachidonate 12S-lipoxygenase (ALOX12): Round 2; Polyunsaturated fatty acid lipoxygenase ALOX12 (Homo sapiens), P18054; purified 12hLO, xylenol orange hydroperoxide absorbance; Potency, µM (titrated, usually from 108 µM), for the others: top-dose activity change, negative = inhibition, hits mostly inhibitors; 1.1% of 580,000 active; AID 1671190, 2021; note: potency is the fitted concentration of half-maximal effect
# Target sequence (P18054 whole entry, looked up): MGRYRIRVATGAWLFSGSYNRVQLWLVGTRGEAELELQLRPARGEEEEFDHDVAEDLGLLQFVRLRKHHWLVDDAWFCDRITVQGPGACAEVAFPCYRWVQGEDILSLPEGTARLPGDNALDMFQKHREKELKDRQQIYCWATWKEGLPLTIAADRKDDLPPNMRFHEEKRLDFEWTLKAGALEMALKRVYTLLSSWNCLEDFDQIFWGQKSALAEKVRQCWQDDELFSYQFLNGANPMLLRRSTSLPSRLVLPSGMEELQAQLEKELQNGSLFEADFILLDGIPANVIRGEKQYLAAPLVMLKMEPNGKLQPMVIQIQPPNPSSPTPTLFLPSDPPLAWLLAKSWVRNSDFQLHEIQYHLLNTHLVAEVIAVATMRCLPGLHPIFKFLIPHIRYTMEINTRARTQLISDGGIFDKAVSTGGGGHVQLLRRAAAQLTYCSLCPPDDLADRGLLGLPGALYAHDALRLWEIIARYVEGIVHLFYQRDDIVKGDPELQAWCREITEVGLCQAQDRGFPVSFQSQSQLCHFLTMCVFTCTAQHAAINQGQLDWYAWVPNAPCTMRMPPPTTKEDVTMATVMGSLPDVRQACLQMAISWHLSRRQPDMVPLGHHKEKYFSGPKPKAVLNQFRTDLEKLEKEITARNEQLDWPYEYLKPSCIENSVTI
#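 Purified human 12hLO at 150 nM in 25 mM Hepes, 0.01% Triton X-100, pH 7.0, preincubated 15 min at room temperature with compound. Reaction started with 40 uM arachidonic acid, 30 min at room temperature. Hydroperoxide measured by Fe-xylenol orange, 573/405 nm absorbance ratio.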
# DT40 TDP1 no CPT – qHTS for Inhibitors of human tyrosyl-DNA phosphodiesterase 1 (TDP1): qHTS in cells in absence of CPT; DT40 Tdp1-/- hTDP1 cells, no CPT, ATP luminescence, 48 h; Potency, µM (doses to about 46.2 µM), for the others: top-dose activity change, negative = growth inhibition, usual class: inhibitors; 15% of 420,000 active; note: potency is the fitted concentration of half-maximal effect; nearly all actives have a fitted effect of over 55% in size
#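 Cells were dispensed at 400 per well, compounds added by pin tool, plates incubated ≥48 hr at 37 °C, then CellTiter-Glo added for 30 min at room temperature before luminescence reading. Line: DT40 Tdp1-/- complemented with hTDP1; camptothecin omitted.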
# DT40 TDP1 CPT – qHTS for Inhibitors of human tyrosyl-DNA phosphodiesterase 1 (TDP1): qHTS in cells in presence of CPT. chicken DT40 Tdp1-/-;hTDP1 cells + 20 nM CPT, ATP luminescence, 48 h. Potency, µM (series often up to 46.2 µM), for the others: at the highest dose activity change, negative = growth inhibition, usual class: inhibitors. 12% of 420,000 active. AID 686979, 2013; note: potency is the fitted concentration of half-maximal effect; nearly all actives have a fitted effect of over 55% in size
#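 Chicken DT40 Tdp1-/- cells complemented with human TDP1, 400 cells/well, exposed to compounds plus 20 nM camptothecin for at least 48 h at 37 C; viability read as ATP content by CellTiter-Glo luminescence.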
# HT1080 IDH1KD tx – qHTS for induction of synthetic lethality in tumor cells producing 2HG: qHTS for the HT-1080-IDH1KD cell line; 2% of 360,000 active; HT-1080 IDH1 knockdown viability, ATP luminescence, 48 h; Potency, µM (highest dose often 46.1 µM), for inactives: at the highest dose activity, negative = toxicity, most hits filed as cytotoxic;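 note: potency is the fitted concentration of half-maximal effect; 0% = DMSO wells and -100% = cell-free medium wells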
#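 In this qHTS, HT-1080 cells depleted of IDH1 are exposed for 48 h at 37 °C to compound titrations. Toxicity is scored from CellTiter-Glo luminescence, with DMSO as full viability and medium alone as none.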
# HT1080NT lethal – qHTS for induction of synthetic lethality in tumor cells producing 2HG: qHTS for the HT-1080-NT fibrosarcoma cell line; 1.6% of 360,000 active; Potency, µM (series often up to 46.1 µM), for inactives: top-dose activity, negative = less viability, actives largely listed as cytotoxic; HT-1080-NT fibrosarcoma viability, CellTiter-Glo ATP luminescence, 48 h;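 note: NT is the 2HG producing partner of a matched IDH1 knockdown line; potency is the fitted concentration of half-maximal effect; 0% = DMSO-treated cells and -100% = media-only wells without cells; nearly all actives have a fitted effect of over 55% in size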
#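 Compounds were tested in concentration-response format on HT-1080-NT cells for 48 hours at 37 degrees C. Cell viability came from CellTiter-Glo luminescence; curves were classified by r2, response magnitude and activity.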
# IL-1B inflam inh – qHTS for Inhibitors of Inflammasome Signaling: IL-1-beta AlphaLISA Primary Screen; THP-1 LPS/ATP IL-1B secretion, AlphaLISA, 16 h; stronger effect = lower value; activity change, % at 57.5 µM; 4.7% of 360,000 active; AID 743279, 2014; in the data active = activity change below about -50%; inconclusive = mostly about -30% to -49%
#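 THP-1 cells pretreated 1 hr with compounds (up to 57.5 uM final), then stimulated with LPS (250 ng/mL final) plus ATP (1.25 mM final); secreted IL-1B measured by AlphaLISA after 16 hr, decreased signal indicating inhibition.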
# * marks the source's active call; other numbers are inactive results; u = inconclusive; x = no result shown; ! = repeats disagree; [ ] = another dose, or the depositor's remark. Unless noted, calls come from the whole dose curve; as a rule, active = well fitted curve in the direction sought with a large enough effect; inconclusive = small, poorly fitted or top-dose-only effect, or another doubt; inactive = no such curve, though single readings can be large; an effect the other way counts as inactive or inconclusive. Unless noted, % is set by controls: 0 for no effect and ±100 for the full control effect.
SMILES,ALOX12 inh,DT40 TDP1 no CPT,DT40 TDP1 CPT,HT1080 IDH1KD tx,HT1080NT lethal,IL-1B inflam inh
CN(C)c1nc(N)c([N+](=O)[O-])c(N2CCCCCC2)n1,4.4%,9.9%,-4.9%,9.6%,-0.3%,u
Cn1nccc1C(=O)N1CCC(N2C(=O)C(OCC3CC3)C23CCOCC3)CC1 (stereo not given),30.9%,x,x,x,x,x
O=C(Nc1ccc(Cl)cc1)C1Cc2c(-c3ccccc3Oc3ccccc3)ccnc2O1 (stereo not given),-13.7%,u,23.1µM*,u,u,-53.4*
Cc1noc(C)c1S(=O)(=O)N1CCN(C(=O)N2CC3CC(C2)[C@H]2CCCC(=O)N2C3)CC1 (stereo not given in full),8.6%,x,x,x,x,x
Cc1cc(C(=O)N2CCCn3ccnc3C2c2cnn(C)c2)n[nH]1 (stereo not given),88.1%,x,x,x,x,x
CCC(C)(C)NC(=O)CN(Cc1ccc(OC)cc1)C(=O)CCC(=O)Nc1nccs1,-1.9%,-8.2%,6.8%,-8.9%,3.7%,24.3
CCOc1ccc(S(=O)(=O)Nc2ccc3c(c2)CCCN3S(=O)(=O)c2ccc(C)cc2)cc1,u,18.4µM*,u,x,x,x
Cc1cc(C)cc(C(=O)N2CCN(C3CCN(Cc4cccnc4)C3=O)CC2)c1 (stereo not given),19.4%,x,x,x,x,x
COc1ccc(NC(=O)COC(=O)c2cccnc2Nc2cccc(C(F)(F)F)c2)cc1OC,1.4%,x,x,x,x,x
CCCCN(CC)CCNC(=O)c1nn(-c2ccc(OC)cc2)c(=O)c2c1c1ccccc1n2C,-24.8%,u,u,-12.3%,-3.7%,14.4
O=C(CC1CCCCC1)N1CCC(Cc2nc(-c3ccccc3)no2)CC1,28.5%,x,x,x,x,x
Cc1nc(NCc2ccco2)c2c(C)c(C)sc2n1,u,1.84µM*,2.06µM*,2.82µM*,5.62µM*,-76.8*
Cc1nc2c(c(=O)[nH]1)CCN(C(=O)c1cn(CCC3CCCCN3)nn1)CC2 (stereo not given),9.1%,x,x,x,x,x
COc1ccc(OC)c(CCNC(=O)CCCn2c(=O)c3cccn3c3ccc(F)cc32)c1,-16.7%,9.2µM*,18.4µM*,x,x,x
CC(C)C(N)c1csc(Nc2ccc(C(=O)NCCCO)cn2)n1 (stereo not given),42.0%,-6.4%,-1.3%,6.6%,u,5.9
CCCSc1ncc(Cl)c(C(=O)Nc2ccc(S(=O)(=O)N3CCCCC3CC)cc2)n1 (stereo not given),2.7%,x,x,x,x,x
CCN(CC)C(=O)CN1CCN(C(=O)c2cc(-c3ccccc3)n[nH]2)CC1,12.4%,x,x,x,x,x
COc1ccc(CSc2nc3ccncc3n2Cc2ccccc2)cc1,6.3%,x,x,x,x,x
COc1ccc(-n2nc(C(=O)NCC(=O)NCCC3=CCCCC3)c3ccccc3c2=O)cc1OC,-15.8%,18.4µM*,-22.4%,-4.8%,-16.4%,-18.6
CN(C)C(=O)c1ccc(NC(=O)c2cc(-c3ccncc3)nc3ccccc23)cc1,12.1%,x,x,x,x,x
Cc1nnc(Sc2nc3c(c(=O)n(C)c(=O)n3C)n2Cc2ccc(Cl)cc2)s1,3.6%,16.4µM*,u,0.8%,7.8%,20.1
CC1CCCCN1c1nc(-c2ccncc2)nc2ccccc12 (stereo not given),u,18.4µM*,u,29.1µM*,u,-14.0
COc1cc(NC(=O)c2ccccc2)c(OC)cc1NC(=O)Cc1ccc(F)cc1,5.3%,20.6µM*,-0.8%,-24.5%,-10.8%,-18.4
COc1cccc(Cn2c(=O)n(-c3ccc(Br)cc3F)c(=O)c3sc4ccccc4c32)c1,0.0%,u,9.2µM*,x,x,x
O=[N+]([O-])c1ccc(CS(=O)c2ccccc2)cc1 (stereo not given),-2.2%,-11.6%,-11.3%,9.6%,1.3%,11.9
SMILES,ALOX12 inh,DT40 TDP1 no CPT,DT40 TDP1 CPT,HT1080 IDH1KD tx,HT1080NT lethal,IL-1B inflam inh
COC(=O)[C@]1(C)N[C@H](c2ccc(SC3CCCCC3)cc2)[C@@H]2C(=O)N(C)C(=O)[C@@H]21,-1.8%,16.4µM*,u,13.8%,5.1%,21.8
CCCC(=O)Nc1c2c(nn1-c1ccccc1)CSC2,2.8%,-19.6%,2.9%,2.6%,-7.8%,-8.6
CCN1CCN(Cc2ccc(NC(=O)c3cc(NC(=O)N4CCNC4=O)cc(OC)c3)cc2C(F)(F)F)CC1,u,20.6µM*,16.4µM*,-23.4%,-11.2%,50.1
N=C1CCC(=N)c2c1c(O)c1ccccc1c2O,x,u,u,u,23.1µM*,u
C[C@H]1[C@@H]2[C@@H](O)[C@H]([C@H](C)C(=O)N3CCOCC3)CC[C@@]2(C)CC[C@@H]1NC(=O)c1cncnc1,11.4%,x,x,x,x,x
CCCN(CC1CCOC1)S(=O)(=O)c1cn(C)cn1 (stereo not given),14.6%,x,x,x,x,x
Cn1c(=O)c2c3c(sc2n2c(SCC(N)=O)nnc12)CC(C(C)(C)C)CC3 (stereo not given),0.7%,u,23.1µM*,u,u,-1.5
CCOC(=O)N1CCN(C(=O)C2CCN(S(=O)(=O)c3c(C)cc(C)cc3C)CC2)CC1,1.6%,18.4µM*,u,-5.4%,-1.1%,-6.9
COc1ccc(-c2nc3cnc(N(C)C)nc3n(-c3ccccc3)c2=O)cc1,0.0%,20.6%,6.4%,x,x,x
COc1ccc(S(=O)(=O)Nc2cccc(-c3ccc(N4CCCCCC4)nn3)c2)cc1,-16.6%,u,16.4µM*,x,x,x
Cc1ccnc(NC(=O)Cc2ccc(-c3ccccc3)cc2)c1,0.0%,u,u,u,u,u
Cc1cccc(Oc2ccc(NC(=O)CC3Sc4ccccc4NC3=O)cc2)c1 (stereo not given),-14.6%,x,x,x,x,x
CCOC(=O)N1CCN(C(=O)C2CCCN(S(=O)(=O)c3ccc(C)cc3)C2)CC1 (stereo not given),23.4%,16.4µM*,u,0.2%,12.1%,18.4
NNc1nc(NCc2ccccc2)nc(Nc2ccccc2)n1,10.1%,x,x,x,x,x
CCCCCNCC(=O)Nc1cccc(C(=O)Nc2cccc(C(F)(F)F)c2)c1,u,u,u,16.4µM*,20.6µM*,-100.9*
c1coc(-c2cc3nc(NCc4ccc5c(c4)OCO5)ccn3n2)c1,31.6µM*,-17.9%,u,-12.0%,-4.7%,-12.0
O=C(NC1=C(NC2CCS(=O)(=O)C2)C(=O)c2ccccc2C1=O)c1ccccc1 (stereo not given),u,2.31µM*,2.06µM*,18.4µM*,14.6µM*,-92.9*
Nc1[nH]c(C(=O)c2ccccc2)c(-c2ccccc2C(F)(F)F)c1C(=O)c1cccs1,1.1%,23.1µM*,23.1µM*,-10.9%,-0.1%,5.2
O=C1C=CC2(O[C@H](c3ccccc3)[C@@H](c3ccccc3)O2)[C@H](Sc2ccccc2O)C1,u,0.581µM*,0.461µM*,3.26µM*,4.61µM*,-116.8*
CCOC(=O)C1(Cc2cccc(Cl)c2)CCCN(C(=O)c2c(CC)noc2C)C1 (stereo not given),21.3%,11.6µM*,u,3.7%,-10.0%,37.6

# From PubChem
